# FLuc inh: inhibitors of firefly (Photinus pyralis) luciferase; P08659; purified P. pyralis luciferase, luminescence, biochemical; 76,000 tested, 2.5% active; Potency, µM (highest dose often 115 µM), hits mostly inhibitors; note: nearly all actives have a fitted effect of over 65% in size
#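 Luminescence read by CCD imager after adding enzyme (10nM final) to wells holding compound, titrated in qHTS. Substrates 10uM each D-luciferin and ATP; buffer 50mM Tris acetate pH 7.5, 10mM Mg acetate, Tween-20, BSA.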
# 3T3 cytotox: NIH 3T3 cell cytotoxicity; NIH 3T3 viability, CellTiter-Glo ATP luminescence, 48-72 h; Potency, µM (series often up to 96.7 µM), for the others: at the top dose activity change, negative = cytotoxicity, usual class: inhibitors; 94,000 tested, 4.3% active; AID 1345082; note: nearly all actives have a fitted effect of over 55% in size
#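 Luminescent ATP readout (CellTiter-Glo, 10 min RT) after 48 or 72 hr compound exposure of NIH 3T3 cells seeded at 400 cells/well in 1536-well format; quantitative HTS.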
# GPT2 inh: GPT2 alanine aminotransferase inhibition; Q8TD30; Recombinant GPT2, coupled pyruvate oxidase/HRP Amplex Red fluorescence; Potency, µM (doses to about 57.7 µM), for inactives: top-dose activity change, negative = inhibition, hits mostly inhibitors; 100,000 tested, 0.25% active; note: nearly all actives have a fitted effect of over 60% in size
#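 Fluorescence of coupled pyruvate oxidase/HRP/Amplex Red system (50uM Amplex, 30 min, dark) reports pyruvate formed by GPT2. Enzyme reaction: 10ng/uL GPT2, 2mM L-alanine, 250uM a-KG, 30 min room temperature, pH 7.5; 50uM AOA control.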
# NPR1 antag: antagonists of human natriuretic peptide receptor Npr1; P16066; HEK293 hNpr1 GloSensor cGMP, ANP-stimulated luminescence; Potency, µM (titrated, usually from 46.3 µM), for the others: at the highest dose activity change, negative = inhibition, usual class: inhibitors; 76,000 tested, 1.6% active; AID 1347048; calls by dose curve; note: nearly all actives have a fitted effect of over 60% in size
# Target sequence (P16066 whole entry, looked up): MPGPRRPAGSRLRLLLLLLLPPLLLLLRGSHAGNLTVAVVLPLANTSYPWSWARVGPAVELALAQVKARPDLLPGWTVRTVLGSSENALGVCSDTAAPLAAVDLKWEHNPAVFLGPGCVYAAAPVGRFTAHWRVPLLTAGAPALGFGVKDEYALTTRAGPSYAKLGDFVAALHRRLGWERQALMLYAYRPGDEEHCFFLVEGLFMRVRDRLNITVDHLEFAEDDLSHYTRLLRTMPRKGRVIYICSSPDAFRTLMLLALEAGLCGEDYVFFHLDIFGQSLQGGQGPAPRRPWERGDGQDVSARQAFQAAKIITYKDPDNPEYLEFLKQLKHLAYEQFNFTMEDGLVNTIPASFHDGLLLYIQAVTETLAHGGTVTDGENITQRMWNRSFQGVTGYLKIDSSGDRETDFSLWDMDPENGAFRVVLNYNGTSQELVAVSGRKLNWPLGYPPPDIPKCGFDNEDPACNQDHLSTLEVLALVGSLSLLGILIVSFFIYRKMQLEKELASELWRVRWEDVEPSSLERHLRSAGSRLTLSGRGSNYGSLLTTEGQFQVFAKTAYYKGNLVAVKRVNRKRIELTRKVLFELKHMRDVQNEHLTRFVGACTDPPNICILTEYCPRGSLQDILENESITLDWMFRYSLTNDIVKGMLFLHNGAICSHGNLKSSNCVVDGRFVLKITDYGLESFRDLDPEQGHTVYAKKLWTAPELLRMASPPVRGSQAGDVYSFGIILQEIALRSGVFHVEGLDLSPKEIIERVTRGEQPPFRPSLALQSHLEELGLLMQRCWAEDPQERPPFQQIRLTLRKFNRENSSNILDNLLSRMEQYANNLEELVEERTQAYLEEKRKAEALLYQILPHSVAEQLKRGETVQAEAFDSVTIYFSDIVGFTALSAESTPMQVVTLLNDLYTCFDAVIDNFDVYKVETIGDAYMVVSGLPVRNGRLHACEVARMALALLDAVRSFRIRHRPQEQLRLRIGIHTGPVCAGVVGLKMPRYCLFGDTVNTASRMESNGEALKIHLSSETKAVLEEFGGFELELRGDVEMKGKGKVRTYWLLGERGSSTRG
#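 HEK293 cells stably expressing human Npr1 and cGMP GloSensor pGS-40F, loaded 2 h with 2% GloSensor reagent, given compound 30 min at room temperature. Luminescence read before and 20 min after 0.1 nM hNppA.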
# HEK cytotox: HEK 293 cell cytotoxicity. HEK 293 viability, ATP luminescence (CellTiter-Glo), 48-72 h. Potency, µM (doses to about 115 µM), for the others: at the top dose activity change, negative = cytotoxicity, hits mostly inhibitors. 94,000 tested, 6.6% active. AID 1345083; note: nearly all actives have a fitted effect of over 60% in size
#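 Cytotoxicity was scored by loss of ATP-coupled luminescence (CellTiter-Glo) in HEK 293 cells. Compound treatment ran 48 or 72 hr at 37 degree Celsius, 5% CO2, 95% humidity.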
# * marks the source's active call; other numbers are inactive results; i = inactive; ? = inconclusive; · = not tested or not shown; [ ] = remark or other dose. In the library only some 10% were active in any assay of this set; here they are far more common. Unless noted, calls come from the whole dose curve; as a rule, active = well fitted curve in the direction sought with a large enough effect; inconclusive = small, poorly fitted or top-dose-only effect, or another doubt; inactive = no such curve, though single readings can be large; an effect the other way counts as inactive or inconclusive. % is set by controls: 0 for no effect and ±100 for the full control effect; potency is the fitted concentration of half-maximal effect.
SMILES,FLuc inh,3T3 cytotox,GPT2 inh,NPR1 antag,HEK cytotox
Cn1nc(-c2ccc3ccccc3c2)cc1[C@H]1CN2CC[C@H]1C[C@@H]2CNC(=O)COc1ccccc1,i,28.2µM*,i,3.0%,25.1µM*
COCC(=O)NC[C@H]1C[C@@H]2CCN1C[C@@H]2c1cc(-c2ccc3ccccc3c2)nn1C,?,35.5µM*,-4.2%[88.5 µM],-1.0%[70.6 µM],50.1µM*
O=C1Nc2ccccc2C12CCN(CC1CC1)CC2,·,1.0%[174 µM],-8.8%[88.5 µM],·,-6.0%[230 µM]
CCn1ccc(C(=O)N2CCC3(CC2)c2nccn2-c2ccccc2CN3CC(C)C)n1,i,?,1.7%,3.8%,44.7µM*
C=C[C@H]1CN2CC[C@H]1C[C@@H]2CNCc1ccc(SC)cc1,i,?,-23.7%[88.5 µM],-4.7%[70.6 µM],89.1µM*
Cn1nc(-c2cccs2)cc1[C@H]1CN2CC[C@H]1C[C@@H]2CNC(=O)NCc1ccccc1,i,-29.8%,-3.6%,0.1%,-15.4%
Cc1nc(-c2ccco2)cc([C@H]2CN3CC[C@H]2C[C@@H]3CNC(=O)Cc2cccs2)n1,i,?,-8.9%[88.5 µM],-7.2%[70.6 µM],?
CC(=O)O[C@H]1C(=O)[C@]2(C)C(O)C[C@H]3OC[C@@]3(OC(C)=O)[C@H]2[C@H](OC(=O)c2ccccc2)[C@]2(O)C[C@H](O)C(C)=C1C2(C)C (some centres undefined),·,·,i,·,·
CN(C[C@H]1CN2CC[C@H]1C[C@@H]2CNC(=S)NCc1ccco1)c1ccccc1,i,28.2µM*,i,1.9%[70.6 µM],39.8µM*
CCCS(=O)(=O)Nc1ccc(=O)n2c1[C@@H]1C[C@@H](CN(S(=O)(=O)c3ccc(OC)cc3)C1)C2,i,i,?,-1.9%,-1.0%
O=c1ccc(-c2ccccc2)c2n1C[C@H]1C[C@@H]2CN(Cc2ccc(CO)o2)C1,i,-11.1%[174 µM],-27.1%[88.5 µM],-0.4%[70.6 µM],-12.4%[172 µM]
O=C1NCCCCCCN(Cc2ccncc2)[C@@H]2CN(C(=O)COc3ccc(F)cc3)CC[C@@H]12,i,35.5µM*,i,6.6%,-4.7%
CCCCn1cc(C(=O)c2cccc3ccccc23)c2ccccc21,·,·,-9.3%,·,·
Cc1nc(-c2cccs2)cc([C@H]2CN3CC[C@H]2C[C@@H]3COC(=O)Nc2cccc(C(F)(F)F)c2)n1,i,?,2.9%,?,11.2µM*
CN1Cc2ccccc2-n2ccnc2C12CCN(C(=O)c1ccccn1)CC2,i,-5.3%,-1.8%,1.8%,0.4%
COc1cc2c(cc1CCc1ccccc1)N(C(=O)C(C)C)CC21CCN(C(C)=O)CC1,i,-98.1%[138 µM],?,4.4%[70.6 µM],89.1µM*
CCOC(=O)[C@@H]1[C@H]2c3ccccc3N(CCOC)C(=O)[C@H]2N(C(=O)C2CCC2)[C@@H]1c1ccccc1,·,?,·,·,50.1µM*
Fc1ccc(-c2ncc3c(n2)C[C@@H]2CC[C@H]3N2)cc1,i,i,i,12.4%,i
COc1ccc2c(c1)C1(CCN(S(=O)(=O)c3ccc(Cl)cc3)C1)C(=O)N2C (centres undefined),i,-28.6%,-16.4%,-13.7%,50.1µM*
CN1CCN(C(=O)Cc2c[nH]c3ncc(-c4ccc(F)c(Cl)c4)cc23)CC1,i,28.2µM*,1.3%[88.5 µM],-15.8%[70.6 µM],79.4µM*
COc1ccc(C(=O)NC[C@H]2C[C@@H]3CCN2C[C@@H]3c2cc(C3CCCCC3)nn2C)cc1,i,?,0.8%,1.6%,?
COc1cccc(CC(=O)N2[C@H]3CC[C@@H]2c2cnc(-c4ccc(F)cc4)nc2C3)c1,i,?,-34.2%,5.2%,31.6µM*
Cn1nc(-c2ccc3ccccc3c2)cc1[C@H]1CN2CC[C@H]1C[C@@H]2CNC(=O)NCc1ccccc1,i,17.8µM*,?,-11.7%,?
CCOC(=O)[C@@H]1[C@H]2c3ccccc3N(C)C(=O)[C@H]2N(C(=O)c2cccs2)[C@@H]1c1ccccc1,·,?,·,·,79.4µM*
COc1cc2c(cc1OCc1ccccc1)N(C(=O)c1ccn(C)n1)CC21CCN(C)CC1,i,?,-14.7%,3.4%,-20.7%
